In article PMC5540273 (PLoS ONE, 2017):
Where two headings read alike, the source gives them in different places.

Tests used:
Settings in all cases: n = 1
[1] = tested on: T1, MST2
T1 construct: gene STK3

[2] = tested on: T2, MST3
T2 construct: gene STK24

[3] = tested on: MST4
[4] = tested on: MTOR
[5] = tested on: MUSK
[6] = tested on: MYLK2
[7] = tested on: MYLK4
[8] = tested on: MYLK
[9] = tested on: MYO3A
[10] = tested on: MYO3B
[11] = concentration: 1 μM, replicates: in singlicate
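Also: KINOMEscan kinase panel screen.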

| Compound | %Inh [1, 11] [%] | %Inh [2, 11] [%] | %Inh [3, 11] [%] | %Inh [4, 11] [%] | %Inh [5, 11] [%] | %Inh [6, 11] [%] | %Inh [7, 11] [%] | %Inh [8, 11] [%] | %Inh [9, 11] [%] | %Inh [10, 11] [%] | %Inh ([1]; 1 µM) [%] | %Inh ([2]; 1 µM) [%] | %Inh ([3]; 1 µM) [%] | %Inh ([4]; 1 µM) [%] | %Inh ([5]; 1 µM) [%] | %Inh ([6]; 1 µM) [%] | %Inh ([7]; 1 µM) [%] | %Inh ([8]; 1 µM) [%] | %Inh ([9]; 1 µM) [%] | %Inh ([10]; 1 µM) [%] |
| --- | --- | --- | --- | --- | --- | --- | --- | --- | --- | --- | --- | --- | --- | --- | --- | --- | --- | --- | --- | --- |
| COc1ccc(Nc2nccc(NCCNC(=O)Nc3ccccc3F)n2)cc1 [GSK1379901] | 0 | 0 | 0 | 22 | 15 | 0 | 0 | 15 | 12 | 0 |  |  |  |  |  |  |  |  |  |  |
| Cc1c(Cn2ccn3c(=O)cc(N4CCOCC4)nc23)cccc1C(F)(F)F [GSK2289044] | 0 | 0 | 0 | 15 | 17 | 0 | 0 | 16 | 12 | 2 |  |  |  |  |  |  |  |  |  |  |
| CCn1c(-c2ccccn2)nc2cnccc21 [SB-736398] | 0 | 0 | 0 | 0 | 5 | 3 | 2 | 0 | 18 | 0 |  |  |  |  |  |  |  |  |  |  |
| O=C(Nc1n[nH]c2nc(-c3nccs3)c(Br)cc12)C1CC1 [SB-742251] | 0 | 0 | 0 | 16 | 0 | 93.4 | 23 | 7 | 0 | 0 |  |  |  |  |  |  |  |  |  |  |
| Cl.O=C(Nc1cccc(-c2nn3ncccc3c2-c2ccnc(Nc3cccnc3)n2)c1)c1c(F)cccc1F [GSK312879] | 19 | 0 | 0 | 15 | 23 | 13 | 1 | 2 | 0 | 0 |  |  |  |  |  |  |  |  |  |  |
| O=C(Nc1n[nH]c2cc(-c3cccc(F)c3F)ccc12)C1CC1 [SB-733894] | 31 | 0 | 8 | 0 | 0 | 90.2 | 0 | 8 | 2 | 0 |  |  |  |  |  |  |  |  |  |  |
| COC(=O)c1c(-c2ccccc2)c2cc(OC)ccc2c(=O)n1Cc1ccccc1 | 26 | 20 | 0 | 0 | 11 | 0 | 8 | 0 | 9 | 0 |  |  |  |  |  |  |  |  |  |  |
| Cn1ccc2ncnc(Oc3ccc(Nc4nc5ccccc5[nH]4)cc3)c21 | 5 | 0 | 0 | 0 | 21 | 0 | 0 | 0 | 0 | 0 |  |  |  |  |  |  |  |  |  |  |
| Clc1cc(Cl)cc(Nc2ccnc(Nc3cc(Cl)cc(Cl)c3)n2)c1 [GSK175726] | 20 | 9 | 0 | 18 | 2 | 11 | 13 | 21 | 10 | 3 |  |  |  |  |  |  |  |  |  |  |
| COc1ccc(C2=C(Nc3cccc(C(=O)O)c3)C(=O)NC2=O)cc1 [SB-390765] | 0 | 9 | 16 | 0 | 9 | 0 | 0 | 14 | 12 | 0 |  |  |  |  |  |  |  |  |  |  |
| Nc1nc(-c2nccs2)c(-c2ccnc3ccccc23)s1 [GW693542] | 75 | 0 | 0 | 15 | 15 | 11 | 0 | 11 | 3 | 0 |  |  |  |  |  |  |  |  |  |  |
| COc1cc(Nc2nccc(N3CCC(NC(=O)Nc4cc(C)ccc4C)C3)n2)cc(OC)c1OC (centres unmarked) [GSK1379762] | 0 | 6 | 0 | 10 | 25 | 6 | 0 | 12 | 2 | 0 |  |  |  |  |  |  |  |  |  |  |
| CC(C)(C)c1ccc(C(=O)Nc2cn3cc(-c4cccnc4)ccc3n2)cc1 | 42 | 38 | 0 | 11 | 17 | 53 | 11 | 28 | 8 | 22 |  |  |  |  |  |  |  |  |  |  |
| Cc1ccccc1-n1cnc2c(N)ncnc21 [SKF-97510] | 15 | 18 | 0 | 0 | 0 | 0 | 0 | 0 | 0 | 42 |  |  |  |  |  |  |  |  |  |  |
| CCn1c(-c2cccnc2O)nc2cnccc21 [SB-736715] | 23 | 0 | 0 | 0 | 0 | 15 | 0 | 0 | 0 | 3 |  |  |  |  |  |  |  |  |  |  |
| Cn1cncc1-c1ccc2ncnc(Nc3ccc(OCc4ccccc4)cc3)c2c1 [GW320571] | 0 | 0 | 0 | 30 | 21 | 20 | 0 | 6 | 0 | 0 |  |  |  |  |  |  |  |  |  |  |
| Cc1cc(NCC(c2ccccc2)c2ccccc2)nc(NCc2ccc(C(F)(F)F)cc2)n1 [GW497681] | 0 | 3 | 0 | 1 | 0 | 0 | 0 | 15 | 34 | 0 |  |  |  |  |  |  |  |  |  |  |
| O=C1NC(=O)C(N2CCc3ccccc32)=C1c1ccccc1Cl [SB-373598] | 0 | 0 | 8 | 15 | 2 | 22 | 0 | 8 | 14 | 9 |  |  |  |  |  |  |  |  |  |  |

| Compound | %Inh [1, 11] [%] | %Inh [2, 11] [%] | %Inh [3, 11] [%] | %Inh [4, 11] [%] | %Inh [5, 11] [%] | %Inh [6, 11] [%] | %Inh [7, 11] [%] | %Inh [8, 11] [%] | %Inh [9, 11] [%] | %Inh [10, 11] [%] | %Inh ([1]; 1 µM) [%] | %Inh ([2]; 1 µM) [%] | %Inh ([3]; 1 µM) [%] | %Inh ([4]; 1 µM) [%] | %Inh ([5]; 1 µM) [%] | %Inh ([6]; 1 µM) [%] | %Inh ([7]; 1 µM) [%] | %Inh ([8]; 1 µM) [%] | %Inh ([9]; 1 µM) [%] | %Inh ([10]; 1 µM) [%] |
| --- | --- | --- | --- | --- | --- | --- | --- | --- | --- | --- | --- | --- | --- | --- | --- | --- | --- | --- | --- | --- |
| Cl.c1ccc(-c2n[nH]cc2-c2ccnc(-c3ccc(CN4CCOCC4)cc3)c2)nc1 [GW776245] | 0 | 0 | 0 | 42 | 1 | 10 | 0 | 2 | 0 | 1 |  |  |  |  |  |  |  |  |  |  |
| CN(C)CCN(C)C(=O)c1cc(-c2ccncc2)c(-c2ccc(Cl)c(O)c2)o1.Cl.Cl [SB-710397] | 0 | 0 | 0 | 33 | 18 | 11 | 0 | 10 | 0 | 0 |  |  |  |  |  |  |  |  |  |  |
| NC(=O)c1nnc2ccccc2c1N | 65 | 0 | 15 | 10 | 10 | 0 | 78 | 37 | 9 | 5 |  |  |  |  |  |  |  |  |  |  |
| O=C(O)COc1ncnc2cc(-c3ccc4[nH]ncc4c3)sc12 | 40 | 24 | 0 | 14 | 9 | 31 | 22 | 7 | 0 | 0 |  |  |  |  |  |  |  |  |  |  |
| Cc1cccc(-c2nc(Nc3cccc(C(N)=O)c3)c3ccccc3n2)n1 [GW876019] | 20 | 0 | 0 | 35 | 0 | 0 | 0 | 28 | 11 | 20 |  |  |  |  |  |  |  |  |  |  |
| COc1cccc(NC(=O)NC2CCN(c3ccnc(Nc4ccc(F)cc4)n3)C2)c1 (centres unmarked) [GSK1379721] | 17 | 0 | 0 | 19 | 0 | 1 | 6 | 0 | 25 | 6 |  |  |  |  |  |  |  |  |  |  |
| COc1cc2ncn(-c3cc(OCC4CCCO4)c(C(N)=O)s3)c2cc1OC (centres unmarked) [GSK204607] | 1 | 6 | 0 | 11 | 1 | 0 | 81 | 19 | 15 | 0 |  |  |  |  |  |  |  |  |  |  |
| CC(C)(C)c1ccc(C(=O)Nc2cn3cc(Cl)ccc3n2)cc1 | 0 | 0 | 0 | 31 | 0 | 0 | 0 | 9 | 7 | 0 |  |  |  |  |  |  |  |  |  |  |
| COc1ccc(CNC(=O)NC2CCN(c3ccnc(Nc4cc(OC)c(OC)c(OC)c4)n3)C2)cc1 (centres unmarked) [GSK1379748] | 1 | 0 | 0 | 14 | 2 | 4 | 2 | 10 | 36 | 0 |  |  |  |  |  |  |  |  |  |  |
| O=c1cc(N2CCOCC2)nc2n(Cc3cccc(Cl)c3Cl)ccn12 [GSK2286295] | 0 | 0 | 0 | 17 | 8 | 2 | 0 | 25 | 0 | 8 |  |  |  |  |  |  |  |  |  |  |
| Cc1ccc(NC(=O)Nc2cccc(C(F)(F)F)c2)cc1 [GSK955403] |  |  |  |  |  |  |  |  |  |  | 57 | 16 | 0 | 0 | 0 | 22 | 0 | 32 | 9 | 0 |
| Cc1cc(-c2ccc3c(c2)CC[C@@H](N[C@@H](C)c2ccccc2)C3)cnc1N.Cl [GW412617] | 15 | 0 | 0 | 14 | 28 | 21 | 8 | 10 | 0 | 0 |  |  |  |  |  |  |  |  |  |  |
| COc1ccc2nc(-c3cccc(C)n3)nc(Nc3ccncc3)c2c1 [GSK204919] | 0 | 0 | 0 | 43 | 1 | 0 | 0 | 5 | 0 | 0 |  |  |  |  |  |  |  |  |  |  |
| Cn1ccc2ncnc(Oc3cccc(C(=O)Nc4ccccc4)c3)c21 | 13 | 20 | 7 | 0 | 0 | 0 | 4 | 0 | 0 | 4 |  |  |  |  |  |  |  |  |  |  |
| COC(=O)c1c(-c2ccccc2)c2cc(C(=O)O)ccc2c(=O)n1Cc1ccccc1 | 12 | 0 | 9 | 25 | 0 | 8 | 0 | 0 | 0 | 0 |  |  |  |  |  |  |  |  |  |  |
| Fc1cc(Cl)ccc1Nc1ccnc2cc(I)ccc12 [GW551191] | 9 | 0 | 0 | 8 | 0 | 0 | 0 | 11 | 13 | 0 |  |  |  |  |  |  |  |  |  |  |
| CCCc1ccc(S(=O)(=O)NC2CCN(c3ccnc(Nc4ccc(F)cc4)n3)C2)cc1 (centres unmarked) [GSK1379715] | 0 | 0 | 0 | 0 | 8 | 0 | 0 | 0 | 11 | 0 |  |  |  |  |  |  |  |  |  |  |
